APEX1 inh – blocks human APE1 abasic DNA cleavage. P27695. recombinant APE1, TAMRA/BHQ-2 abasic DNA cleavage fluorescence. Potency, µM (titrated, usually from 65.8 µM), for the others: top-dose activity change, negative = inhibition, hits mostly inhibitors. 0.35% of 350,000 active;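 also: plate controls were vehicle for no effect and reference inhibitor for full effect; nearly all actives have a fitted effect of over 55% in size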
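Enzyme (0.75 nM final) and test compound are incubated 15 min at room temperature before adding 50 nM quenched THF abasic-site duplex. Cleavage dequenches TAMRA, followed at 525/598 nm over three reads one minute apart.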
Pol beta inh – blocks human DNA polymerase beta activity; Potency, µM (series often up to 114 µM), for the others: at the top dose activity change, negative = inhibition, hits mostly inhibitors; AID 485314; 1.3% of 340,000 active; P06746; Pol beta primer extension/strand displacement, fluorescence kinetic; also: % is scaled to controls: 0 for no effect and ±100 for the full control effect
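Kinetic readout of DNA synthesis with strand displacement by Pol beta. Compound and 10 nM enzyme sit 15 min at room temperature; 50 nM substrate starts the reaction, read immediately and at 10 min.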
Pol eta inh – DNA polymerase eta (human) inhibition; 1.2% of 390,000 active; recombinant Pol eta, fluorescent DNA replication assay; Potency, µM (series often up to 114 µM), without a hit: top-dose activity change, negative = inhibition, usual class: inhibitors; Q9Y253; also: % is scaled to controls: 0 for no effect and ±100 for the full control effect
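Pol eta (10 nM) was preincubated with compounds for 15 min at room temperature, after which fluorescent replication substrate (50 nM final) was added to start the reaction. Fluorescence was read kinetically at 0 and 10 min.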
Pol iota inh – blocks human DNA polymerase iota activity | AID 588590 | 1% of 390,000 active | Potency, µM (series often up to 115 µM), inactives show top-dose activity, negative = inhibition, hits mostly inhibitors | Q9UNA4 | Pol iota fluorescent replication assay, 10 min
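Fluorescent replication assay read twice, at 0 min and 10 min after adding 50 nM (final) substrate. Enzyme (10 nM) and compounds were first incubated 15 min at room temperature; enzyme-free buffer wells were negative controls.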
Pol kappa inh – blocks human DNA polymerase kappa activity. Q9UBT6. purified Pol kappa, fluorescent DNA synthesis assay, 10 min. 0.53% of 400,000 active. AID 588579. Potency, µM (doses to about 107 µM), for inactives: top-dose activity, negative = inhibition, most hits filed as inhibitors; also: % is scaled to controls: 0 for no effect and ±100 for the full control effect
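Enzyme at 10 nM met test compounds for 15 min at room temperature. Substrate addition (50 nM final) began the reaction, which was monitored by fluorescence at 0 and 10 min.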
L3MBTL1 inh – blocks human L3MBTL1; AlphaScreen L3MBTL1–H3K9me1 peptide binding; Potency, µM (series often up to 57.1 µM), for the others: at the top dose activity, negative = inhibition, actives largely listed as inhibitors; 0.66% of 230,000 active; AID 485360; also: % is scaled to controls: 0 for no effect and ±100 for the full control effect; nearly all actives have a fitted effect of over 60% in size
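Read-out is AlphaScreen signal from streptavidin donor and nickel chelate acceptor beads (10 ug/mL final each) bridging L3MBTL1 (50 nM) and biotinylated K9-monomethylated H3(1-15) peptide (75 nM), after 30 min compound exposure at room temperature.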
The depositor's hits bear a star; ? = inconclusive; . = not tested or not shown; [ ] = another dose, or the depositor's remark. Most compounds without a hit are left out; they make up all but 2.5% or so of the library. Calls follow the shape of the dose curve; as a rule, active = well fitted curve in the direction sought with a large enough effect; inconclusive = small, poorly fitted or top-dose-only effect, or another doubt; inactive = no such curve, though single readings can be large; an effect the other way counts as inactive or inconclusive. Potency is read from the fitted curve at half-maximal effect.

SMILES | APEX1 inh | Pol beta inh | Pol eta inh | Pol iota inh | Pol kappa inh | L3MBTL1 inh
Cc1ccc2c(c1)C(=O)OC(C(=O)Nc1ccc(C(=O)O)cc1)C2 (configuration not stated) | . | 11% | -1% | 89µM* | -24% | .
Cc1cc(C)c(S(=O)(=O)NCCSCc2ccco2)c(C)c1 | -22% | . | 20µM* | 22µM* | ? | ?
CC1=NN(c2ccccc2)C(=O)/C1=C\c1ccc(Br)s1 | -9% | 1% | 89µM* | ? | -18% | ?
O=C(CCC1CCCN(C(=O)c2ccc3cc[nH]c3c2)C1)N1CCN(c2ccccn2)CC1 (configuration not stated) | 2% | 40µM* | -6% | -4% | 8% | 7%
CCOc1ccc(CNC(=O)C2CCN(c3nn4c(=O)cc(C)nc4s3)CC2)cc1 | 39% | 2% | 0% | 0% | 0% | .
O=[S+]([O-])([O-])c1ccc2c(c1)cc([S+](=O)([O-])[O-])c1nn(-c3ccc(/C=C/c4ccc(-n5nc6c([S+](=O)([O-])[O-])cc7cc([S+](=O)([O-])[O-])ccc7c6n5)cc4[S+](=O)([O-])[O-])c([S+](=O)([O-])[O-])c3)nc12 | . | . | . | ? | 10µM* | .
Cc1coc2cc3oc(=O)c(CCC(=O)NCCN4CCOCC4)c(C)c3cc12 | 19% | -2% | -6% | 89µM* | ? | .
Cc1ccc(OCc2nc(-c3ccc(C(=O)NCCc4ccc(S(N)(=O)=O)cc4)cc3)oc2C)cc1 | . | 30% | 5% | 79µM* | 3% | .
O=C(COc1ccc(/C=N/NC(=O)c2cccnc2)cc1)Nc1ccccc1 | -45% | 32µM* | ? | 49% | -1% | .
COc1cccc(C(=O)O[C@@H]2[C@H](Cc3ccccc3)NS(=O)(=O)[C@H]3C[C@@H]4C=C[C@]23O4)c1 | 0% | . | -7% | -6% | -7% | -2%
Cc1oc2c(cc(NS(=O)(=O)c3ccc(Cl)cc3)c3ccccc32)c1C(=O)O | 3% | 20% | 50µM* | 46% | -41% | .
COc1ccc(-c2[nH]c(-c3ccc(C)cc3)nc2SCC(=O)NCc2ccco2)cc1OC | 1% | 79µM* | -5% | -11% | 6% | .
O=C(Nc1ccc(Cl)c(Cl)c1)c1ccc(Cl)c(Cl)c1 | 16% | 21% | -22% | -26% | -18% | 20%
COc1ccc(Cn2c(O)c(C=Nc3ccc(OC)cc3)c3ccccc3c2=O)cc1 | -4% | 35% | -7% | 14% | -20% | 4%
COC(=O)c1cc2nc(-c3ccccc3)cc(C)n2n1 | -3% | -1% | ? | -6% | -11% | 6%
O=C(Cc1cccs1)NCC1CCCO1 (configuration not stated) | 1% | 13µM* | ? | ? | -29% | -1%
CSc1ccc(/C=C/c2ccnc3ccccc23)cc1 | . | . | . | 33% | -11% | .
CCSc1ncc(Cl)c(C(=O)Nc2sc3c(c2C(=O)OC)CCCC3)n1 | . | . | . | 26% | -12% | .
COc1ccccc1C1NC(c2ccc3c(c2)OCO3)=CC(c2cc(Cl)ccc2O)N1 (configuration not stated) | . | . | . | ? | -3% | .
Cc1ccc2nc(COc3ccccc3NC(=O)c3ccc(F)cc3)cc(=O)n2c1 | . | ? | -10% | 89µM* | -15%[60.1 µM] | .
CCc1nnc2c3ccccc3nc(Nc3ccc(F)cc3C)n12 | . | 82% | 1% | 40% | 2% | .
C=CCOc1ccc(/C=C\c2nc(O)c([N+](=O)[O-])c(=O)[nH]2)cc1OCC | -7% | 6% | 20µM* | ? | -7% | .
O=C(N/N=C/C=C/c1ccco1)C(O)c1ccccc1 (configuration not stated) | . | . | 50µM* | 13µM* | ? | .
Cc1[nH][nH]c(=O)c1C(c1c(C)[nH][nH]c1=O)c1cn(Cc2ccc(F)cc2)c2ccccc12 | -11% | 0% | -11% | 2.2µM* | -7% | ?
CC(=O)N1CCN(c2ccc(NCc3ccc(C)s3)cc2)CC1 | -6% | 4% | -16% | 50µM* | -5% | ?
COc1ccc(CCC(=O)N2CCN(c3ccccc3)CC2)cc1OC | 57% | -19% | -18% | -7% | -14% | .
CCOC(=O)c1c(C)[nH]c(C)c1C(=O)COC(=O)c1ccc(S(=O)(=O)C(F)F)cc1 | 22% | . | -9% | -12% | -2% | -8%

Source: PubChem (National Center for Advancing Translational Sciences (NCATS))
